# Screening results from PubChem.
# TDP1 inh: inhibitors of human tyrosyl-DNA phosphodiesterase TDP1 | Q9NUW8 | 0.28% of 350,000 active | recombinant TDP1, AlphaScreen DNA substrate cleavage | AID 485290 | Potency, µM (doses to about 130 µM), for inactives: top-dose activity change, negative = inhibition, hits mostly inhibitors; note: potency is the fitted concentration of half-maximal effect; nearly all actives have a fitted effect of over 40% in size
# Target sequence (Q9NUW8 whole entry, looked up): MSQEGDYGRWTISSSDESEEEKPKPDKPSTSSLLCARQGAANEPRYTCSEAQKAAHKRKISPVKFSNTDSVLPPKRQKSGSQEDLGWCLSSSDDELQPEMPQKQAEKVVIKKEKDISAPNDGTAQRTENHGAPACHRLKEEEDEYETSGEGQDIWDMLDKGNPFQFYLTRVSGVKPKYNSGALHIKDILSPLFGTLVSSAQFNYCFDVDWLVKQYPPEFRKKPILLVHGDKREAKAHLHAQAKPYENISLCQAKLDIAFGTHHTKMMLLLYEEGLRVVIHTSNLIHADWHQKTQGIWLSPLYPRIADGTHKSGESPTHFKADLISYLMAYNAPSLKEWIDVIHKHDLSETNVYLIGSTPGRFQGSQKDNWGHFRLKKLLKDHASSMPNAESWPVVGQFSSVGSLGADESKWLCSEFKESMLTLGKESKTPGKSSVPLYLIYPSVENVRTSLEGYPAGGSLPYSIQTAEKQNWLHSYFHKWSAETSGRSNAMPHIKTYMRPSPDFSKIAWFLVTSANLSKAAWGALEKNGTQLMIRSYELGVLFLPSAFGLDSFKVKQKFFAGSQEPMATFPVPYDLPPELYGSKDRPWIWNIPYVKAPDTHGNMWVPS
#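 Recombinant human Tdp1 (E. coli-expressed, 1 nM final) preincubated with compounds 15 min at room temperature, then 5'-biotin/3'-phosphotyrosine-FITC DNA substrate (15 nM final) added for 5 min. AlphaScreen beads (10 ug/ml final) added 10 min; cleavage lowers signal.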
# DT40 TDP1 CPT: growth inhibition of DT40 Tdp1-/-;hTDP1 cells with camptothecin (screen for TDP1 inhibitors); 12% of 420,000 active; AID 686979; Potency, µM (doses to about 46.2 µM), inactives show top-dose activity change, negative = growth inhibition, actives largely listed as inhibitors; chicken DT40 Tdp1-/-;hTDP1 cells + 20 nM CPT, ATP luminescence, 48 h; note: potency is the fitted concentration of half-maximal effect; nearly all actives have a fitted effect of over 55% in size
#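 Chicken DT40 Tdp1-/- cells stably complemented with human TDP1 were seeded at 400 cells/well in medium containing 20 nM camptothecin, exposed to pin-transferred compounds, and grown at 37 °C for at least 48 hr. Viability was read as ATP luminescence.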
# TDP1 cell noCPT: qHTS for Inhibitors of human tyrosyl-DNA phosphodiesterase 1 (TDP1): qHTS in cells in absence of CPT; Potency, µM (top dose mostly 46.2 µM), without a hit: at the highest dose activity change, negative = growth inhibition, hits mostly inhibitors; DT40 Tdp1-/- hTDP1 cells, no CPT, ATP luminescence, 48 h; 15% of 420,000 active; AID 686978, 2013; note: potency is the fitted concentration of half-maximal effect; nearly all actives have a fitted effect of over 55% in size
#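 Growth of hTDP1-complemented DT40 Tdp1-knockout cells is measured by ATP luminescence after at least 48 hr compound exposure at 37 °C, with DMSO substituting for the 20 nM CPT used in the parallel screen.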
# IL1B secr inh: blocks inflammasome-driven IL-1 beta release; THP-1 LPS/ATP IL-1B secretion, AlphaLISA, 16 h; active compounds read low; activity change, % at 57.5 µM; 4.7% of 360,000 active; AID 743279; in the data active = activity change below about -50%; inconclusive = mostly about -30% to -49%
#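 THP-1 cells pretreated 1 hr with compounds (up to 57.5 uM final), then stimulated with LPS (250 ng/mL final) plus ATP (1.25 mM final); secreted IL-1B measured by AlphaLISA after 16 hr, decreased signal indicating inhibition.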
# Six1-Eya2 inh: Six1/Eya2 interaction inhibition; Q15475+O00167; 0.56% of 360,000 active; activity change, % (concentration not given with the values); AlphaScreen GST-Six1/His-Eya2 binding, biochemical; active compounds read low; in the data active = activity change below about -65%; inconclusive = mostly about -30% to -63%
#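 Homogeneous AlphaScreen proximity assay pairing GST-Six1 with His-tagged Eya2 (added as 5X mix: 250 nM and 500 nM) in 50 mM Tris pH 8.0, 300 mM NaCl, 1 mM TCEP. Glutathione donor and nickel acceptor beads; 1 h, 37 °C, dark.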
# CtBP-E1A blk: CtBP/E1A binding inhibition; AlphaScreen GST-E1A/His-CtBP binding, 1536-well; active compounds read low; activity change, % (concentration not given with the values); 0.49% of 340,000 active; in the data active = activity change below about -65%; inconclusive = mostly about -30% to -63%
#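 In 5 uL wells, 23 nL compound meets equimolar GST-E1A and His-CtBP (5X stock 125 nM each) for 2 h, 37 °C. Beads (5X, 50 ug/mL) then 1 h, 37 °C, dark.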
# * marks the source's active call; other numbers are inactive results; u = inconclusive; x = not tested or not shown; ! = not active in a repeat; [ ] = dose if it differs, or a comment. Compounds with a hit are over-represented: about 18% of the library has one in this group of screens. Unless noted, calls come from the whole dose curve; as a rule, active = well fitted curve in the direction sought with a large enough effect; inconclusive = small, poorly fitted or top-dose-only effect, or another doubt; inactive = no such curve, though single readings can be large; an effect the other way counts as inactive or inconclusive. % is set by controls: 0 for no effect and ±100 for the full control effect.
SMILES,TDP1 inh,DT40 TDP1 CPT,TDP1 cell noCPT,IL1B secr inh,Six1-Eya2 inh,CtBP-E1A blk
COc1ccc(C2=CC(=O)CC(c3ccc(F)cc3)C2)cn1 (stereo not drawn),x,15µM*,u,-16,0,2
COc1ccc2[nH]c(=O)c(CN(CC3CCCO3)C(=S)Nc3ccccc3)cc2c1 (stereo not drawn),-3%,u,u,-16,-1,x
Cc1cc(-c2ccc(C)c(S(=O)(=O)NCc3cccs3)c2)on1,3%,12µM*,15µM*,x,x,x
COc1ccc(C2=NCCn3nc4cc([N+](=O)[O-])ccc4c32)cc1,7%,-20%,-8%,7,-11,-16
O=c1c(-c2ccc3c(c2)OCCO3)coc2cc(O)cc(O)c12,1%,u,u,23,-6,0
O=C1N/C(=C\c2ccccc2)c2ccccc21,-1%,21µM*,23µM*,34,-2,2
CC(C)CCn1c(=O)c2ccccc2n2c(CN(C)Cc3ccccc3)nnc12,8%,23µM*,16µM*,-23,-2,2
CC(/C=N/NC(=O)c1cc(-c2ccc(C)s2)[nH]n1)=C\c1ccccc1,2%,8.2µM*,2.6µM*,17,1,1
Cc1ccc(S(=O)(=O)/N=c2\scc(C)n2C)cc1,-2%,6%,-2%,u,13,-12
Cc1sc2ccccc2[n+]1CCc1ccccc1,x,6.3µM*,3.2µM*,x,x,x
Cc1cc(C)c(C(=O)N2CCCC(N3CCN(c4cccc(C(F)(F)F)c4)CC3)C2)o1 (stereo not drawn),11%,21µM*,8.2µM*,-6,-18,-26
Cc1cccc(C(=O)N(Cc2nc(-c3ccc(Cl)cc3)no2)C(C)C)c1,-1%,u,u,x,x,x
COc1ccc(C2C(=O)c3ccccc3C2=O)c(OC)c1,1%,-7%,-7%,52,-2,3
O=C(/C=C/c1cccc([N+](=O)[O-])c1)c1ccccc1,9%,x,x,x,x,x
CCn1c(C)nc2cc(C(=O)N/N=C/c3ccc(O)cc3)ccc21,8%,0%,-13%,12,-3,8
COc1cccc(N=c2oc3c(C)ncc(CO)c3cc2C(=O)Nc2ccccc2OC)c1,4%,x,x,x,x,x
CC(Cl)C(=O)N1c2ccccc2CCc2ccccc21 (stereo not drawn),x,u,13µM*,-8,3,x
CCCCOc1cc(C(=O)NCCN(CC)CC)c2ccccc2n1,-8%,21µM*!,7.3µM*,-50*!,8,-4
Cc1ncc(CN2CCCC(C(=O)Nc3ccc(-c4cccc(F)c4)cc3)C2)cn1 (stereo not drawn),6%,15µM*,u,-87*,0,-1
Cc1cc(C)c2c(n1)SCC(=O)N2CC(=O)Nc1ccc(Br)c(C)c1,2%,-19%,u,-9,9,x
Cn1nc(C(C)(C)C)cc1NC(=O)Nc1cc(Cl)cc(Cl)c1,6%,16µM*,u,-98*,3,5
CC(Oc1cccc(Cl)c1)C(=O)Nc1ccccc1N1CCCC1 (stereo not drawn),1%,u,u,-10,-22,-15
Cc1ccccc1NC(=O)Cn1c(=O)n(Cc2ccc3c(c2)OCO3)c(=O)c2ccccc21,2%,-24%,16µM*,x,x,x
Cc1c2cnn(CC(=O)N3CCN(c4ccc(F)cc4)CC3)c(=O)c2c(C)n1Cc1ccccc1F,13%,21µM*,18µM*,x,x,x
CC(C)C(=O)N(Cc1ccccc1)c1ccccn1,6%,-16%,-11%,u,18,56
SMILES,TDP1 inh,DT40 TDP1 CPT,TDP1 cell noCPT,IL1B secr inh,Six1-Eya2 inh,CtBP-E1A blk
CCCN(Cc1cc2cccc(C)c2[nH]c1=O)C(=O)c1cccc(OC)c1,x,u,16µM*,-9,6,-2
C[C@@H]1CN([C@H](C)CO)S(=O)(=O)c2ccc(C3=CCCCC3)cc2O[C@H]1CN(C)C(=O)Cc1cccnc1,x,u,26µM*,-24,-1,4
CN(C)c1ccc(NC(=O)CSc2nc3ccsc3c(=O)n2CCCCCC(=O)O)cc1,-13%,4%,-20%,x,x,x
COc1ccc(CNC(=O)C(c2cccs2)N(C(=O)c2csnn2)C2CC2)cc1 (stereo not drawn),0%,-21%,-19%,-8,4,-1
O=C(c1cccs1)n1cc(C(=S)N2CCOCC2)c2ccccc21,5%,-1%,-12%,13,-13,-10
Cn1c(=O)c2cc(NC(=O)CCc3ccccc3)ccc2n1-c1ccccc1F,x,12µM*,13µM*,40,1,-1
C#CCNC(=O)C1=C[C@@H](c2csc3ccccc23)C[C@@H](OCc2ccc(CO)cc2)O1,8%,16µM*,u,0,-4,3
Cc1c(C(=O)Nc2ccc(F)c(F)c2)oc2ccc(S(=O)(=O)N3CCC4(CC3)OCCO4)cc12,5%,13µM*,12µM*,x,x,x
CCCCOCCCNC(=O)c1ccc(NC(C)=O)cc1,7%,5%,2%,10,2,-22
CCOC(=O)c1cc(-c2ccccc2)n(CC(=O)Nc2cccc(OC)c2)c1C,0%,u,5.8µM*,-16,4,9
Cc1cccc(NC(=O)CN2CCN(CC(=O)Nc3ccc(-c4ccccc4)cc3)CC2)c1C,7%,u,u,-10,-5,3
COc1ccc(C(c2c(C)[nH][nH]c2=O)c2c(C)[nH][nH]c2=O)cc1Br,5%,-6%,u,-29,-4,x
COC(=O)[C@@]12CCCCN1[C@H](c1ccc(-c3ccccc3)c(OC)c1)[C@H]1C(=O)N(C)C(=O)[C@H]12,3%,u,13µM*,43,0,x
Cc1ccc(CNC(=O)C2CCCN(Cc3nc(-c4cccc(C)c4)oc3C)C2)cc1 (stereo not drawn),10%,18µM*,u,x,x,x
Nc1ncnc2c1nc(Br)n2C1OC(CO)C(O)C1O (stereo not drawn),11%,u,2.3µM*,x,x,x
Cc1ccccc1N1CCN(C(=S)c2ccc(-c3cccc([N+](=O)[O-])c3)o2)CC1,7%,u,-27%,37,-17,x
O=C(Cc1ccccc1)NNS(=O)(=O)c1ccc(F)cc1,6%,-9%,-28%,-8,5,x
